Where “and” joins values, the source holds several entries; their conditions need not be identical. Identical values can stand only once. Records with an inconclusive call do not appear. Calls of active or inactive are those of the source. Unless noted, calls come from the whole dose curve; as a rule, active = well fitted curve in the direction sought with a large enough effect; inconclusive = small, poorly fitted or top-dose-only effect, or another doubt; inactive = no such curve, though single readings can be large; an effect the other way counts as inactive or inconclusive.
Assays:
[1] = Cell Viability - BJ (AID 421; calls by dose curve;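 note: potency is the fitted concentration of half-maximal effect; cells exposed to compound for 40 hours at 37 °C before readout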); conditions: BJ fibroblast viability, qHTS
How it was run: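 Luminescent ATP signal (CellTiter-Glo, 20 min at room temperature) served as the read-out of viable BJ cells after 40 hours of compound treatment. Responses were scaled between DMSO and 100 uM tamoxifen, and AC50 values were obtained by Hill modeling.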

[2] = Cell Viability - Jurkat (AID 426;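 active = dose-dependent loss of cell ATP signal giving a full or clear fitted curve, ranked by lower potency value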; note: potency is the fitted concentration of half-maximal effect); conditions: qHTS
How it was run: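 Jurkat (clone E6-1, human T-cell leukemia) cells, 5000/well in complete medium, were exposed to compound for 40 hr at 37 °C. Viability was read as intracellular ATP by CellTiter-Glo luminescence; AC50 came from Hill fits of concentration-response data.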

[3] = Cell Viability - Hek293 (AID 427;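 active = compounds whose dose-response curve shows a full or clear partial loss of cell viability, called from curve shape rather than a numeric limit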;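 note: potency is the fitted concentration of half-maximal effect; cells exposed to compound for 40 hours at 37 °C before reading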); conditions: qHTS
How it was run: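 Luminescent ATP read-out (CellTiter-Glo, 20 min RT) after 40 hr compound exposure at 37 °C in complete medium. Signal normalized to DMSO (basal) and 100 uM tamoxifen (100% inhibition); concentration-response fitted with the standard Hill equation to give AC50.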

[4] = Cell Viability - MRC5 (AID 434; calls by dose curve;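 note: potency is the fitted concentration of half-maximal effect; potency reflects cytotoxicity seen as loss of intracellular ATP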); conditions: MRC5 lung fibroblast viability, qHTS
How it was run: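 qHTS cytotoxicity in human lung fibroblast MRC5 cells; 40 hr treatment, 37 °C; cellular ATP by luciferase luminescence; DMSO = 0%, 100 uM tamoxifen = 100% inhibition; Hill-fit AC50.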

[5] = Cell Viability - Mesenchymal (AID 546); conditions: mesenchymal cells viability, qHTS; series mostly up to 91.7 µM;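 note: cells exposed to compound for 40 hours before reading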
How it was run: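 AC50 values reflect the drop in intracellular ATP in a human kidney mesenchymal line derived from normal glomeruli. Treatment lasts 40 hr at 37 °C in complete medium, and the signal comes from CellTiter-Glo luminescence.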

[6] = Cellular Toxicity (caspase-3) SHSY5Y (AID 657); conditions: SH-SY5Y caspase-3 activation, DMSO zero, 10 µM staurosporine = 100%; series mostly up to 91.7 µM
How it was run: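 SH-SY5Y human neuroblastoma cells, 1500/well, exposed to compound for 16 hours at 37 °C in complete medium. Caspase-3/7 activity read by Caspase-Glo luminescence after 1 hr at room temperature, normalized to DMSO and 10 uM staurosporine; AC50 from Hill fit.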

[7] = Cellular Toxicity (caspase-3) MRC-5 (AID 659); conditions: MRC-5 cells, luminescence, normalized: DMSO 0%, 10 µM staurosporine 100%; series mostly up to 91.7 µM
How it was run: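 Concentration-dependent caspase 3/7 activation is measured in human normal lung fibroblasts (MRC-5) following 16-hour treatment. AC50 values come from standard Hill-equation modeling of luminescence normalized to DMSO and 10 uM staurosporine.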

[8] = Cellular Toxicity (caspase-3) Mesangial (AID 660); conditions: mesangial cells, normalized: DMSO 0%, 100 µM tamoxifen 100%; series mostly up to 91.7 µM;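 note: cells exposed to compound for 16 h before the caspase read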
How it was run: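 Human renal glomerular mesangial cells (1000/well) were treated with compounds for 16 h at 37 °C in complete medium, then caspase 3/7 activity was read by Caspase-Glo luminescence. Data were normalized to DMSO and 100 uM tamoxifen; AC50 from Hill fits.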

[9] = Cellular Toxicity (caspase-3) SK-N-SH (AID 661); conditions: SK-N-SH caspase-3 activation, qHTS; series mostly up to 91.7 µM
How it was run: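 SK-N-SH human neuroblastoma cells (1500/well) were treated with compounds for 16 hr at 37 °C in complete medium; caspase 3/7 activity was read by Caspase-Glo luminescence. AC50 came from Hill fits of data normalized to DMSO and 10 uM staurosporine.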

[10] = Cellular Toxicity (caspase-3) Hek293 (AID 664); conditions: HEK293 caspase-3 activation, DMSO = 0%, 100 µM tamoxifen = 100%; at 92.2 µM (top of the series);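 note: cells exposed to compound for 16 h at 37 °C before readout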
How it was run: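 HEK293 cells were exposed to compounds in complete medium for 16 hr at 37 °C, then caspase-3/7 activity was read by Caspase-Glo 3/7 luminescence after 20 min at room temperature. Data normalized to DMSO and 100 uM tamoxifen; AC50 from Hill fits.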

[11] = Cellular Toxicity (caspase-3) N2a (AID 665); conditions: N2a cells, luminescence, normalized: DMSO 0%, 10 µM staurosporine 100%; series mostly up to 92.2 µM;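 note: compound exposure lasted 16 h at 37 °C before readout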
How it was run: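 Mouse N2a neuroblastoma cells (1500/well) were treated with compounds for 16 h at 37 °C, then caspase-3/7 activity was read by Caspase-Glo luminescence after 1 h at room temperature. Data were normalized to DMSO and 10 uM staurosporine; AC50 from Hill fits.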

[12] = Cell Viability - LYMP1-002 - Assay at 16 hr (AID 948); conditions: LYMP1-002 lymphoblastoid cell viability; series mostly up to 92.2 µM;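 note: 0% = DMSO alone and full effect = 92 µM tetraoctylammonium bromide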
How it was run: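 LYMP1-002 human lymphoblastoid cells, 2500/well, were treated with compounds for 16 hr at 37 C in complete medium. Viability was read as intracellular ATP by CellTiter-Glo luminescence, and AC50 was derived from a Hill fit to concentration-response data.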

[13] = MultiTox-Fluor Cytotoxicity Assay - LYMP1-003 - Dead Cells (AID 961); conditions: LYMP1-003 lymphoblastoid cells, dead-cell protease fluorescence; series mostly up to 92.2 µM;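 note: 0% = DMSO and 100% = tetraoctylammonium bromide; nearly all actives have a fitted effect of over 70% in size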
How it was run: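 Human lymphoblastoid LYMP1-003 cells (2500/well) were treated with compounds for 16 hr at 37 C in complete medium. Dead-cell protease release was read by bis-AAF-R110 fluorescence (Ex/Em 485/520). AC50 came from Hill fits, normalized to DMSO and 15 uM tetraoctylammonium bromide.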

[14] = MultiTox-Fluor Cytotoxicity Assay - LYMP1-003 - Live Cells (AID 962); conditions: LYMP1-003 lymphoblastoid cells, MultiTox-Fluor live-cell protease fluorescence; series mostly up to 92.2 µM;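 note: 0% = DMSO only and full loss = 92 µM tetraoctylammonium bromide; cytotoxic hits lower the live-cell protease signal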
How it was run: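 LYMP1-003 human lymphoblastoid cells (2500/well) in complete medium were preincubated 5 hr at 37 C, then exposed to compounds for 16 hr at 37 C. Live-cell protease cleavage of GF-AFC read by fluorescence (Ex/Em 405/510); AC50 from Hill fits.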

[15] = Cell Viability - LYMP1-003 - Assay at 24 hr (AID 963); conditions: LYMP1-003 lymphoblastoid cell viability; series mostly up to 92.2 µM;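 note: plate controls were DMSO only for no effect and tetraoctylammonium bromide positive control for full effect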
How it was run: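 Human lymphoblastoid LYMP1-003 cells (2500/well) were rested 5 hr at 37 C, then exposed to compounds in complete medium for 24 hr at 37 C. Cellular ATP was quantified by CellTiter-Glo luminescence, and AC50 values came from Hill fits of concentration-response data.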

[16] = Cell Viability - LYMP2-008 (AID 980); conditions: LYMP2-008 lymphoblastoid cell viability, qHTS; series mostly up to 92.2 µM; note: % is set by controls: 0 for no effect and ±100 for the full control effect; nearly all actives have a fitted effect of over 60% in size
How it was run: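 Human lymphoblastoid cells (2500/well) were plated, held 5 hr at 37 C, then exposed to compounds for 24 hr at 37 C in complete medium. Intracellular ATP was read by CellTiter-Glo luminescence; AC50 from Hill-fitted concentration-response.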

[17] = qHTS Assay for Identification of Small Molecule Inducers of Hypoxia Response (AID 2120; active = well fitted curve in the direction sought with a large enough effect in the signal ratio, with a control signal flat, not every such curve was filed as active; the % refers to the signal ratio; note: 0% is about no effect); conditions: hypoxia response reporter cells, beta-lactamase ratio readout; series mostly up to 104 µM
How it was run: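 HRE-beta-lactamase reporter in CellSensor HRE-bla ME-180 cells, 2500 cells/well in Opti-MEM with 0.5% dialyzed FBS; compounds tested as titration series, 17 h at 37 degrees C. CCF4 substrate 2.5 h at room temperature; AC50 from 460/530 nm ratio.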

[18] = molecular target: Peroxisome proliferator-activated receptor alpha (Homo sapiens) (UniProt Q07869); assay: qHTS assay for small molecule agonists of the peroxisome proliferator-activated receptor alpha (PPARalpha) signaling pathway (AID 651778); conditions: PathHunter PPARalpha complementation, chemiluminescence, 6 h; hits give high values; note: % of control where 0% means no effect
Sequence of Peroxisome proliferator-activated receptor alpha (Homo sapiens) (Q07869 whole entry, looked up): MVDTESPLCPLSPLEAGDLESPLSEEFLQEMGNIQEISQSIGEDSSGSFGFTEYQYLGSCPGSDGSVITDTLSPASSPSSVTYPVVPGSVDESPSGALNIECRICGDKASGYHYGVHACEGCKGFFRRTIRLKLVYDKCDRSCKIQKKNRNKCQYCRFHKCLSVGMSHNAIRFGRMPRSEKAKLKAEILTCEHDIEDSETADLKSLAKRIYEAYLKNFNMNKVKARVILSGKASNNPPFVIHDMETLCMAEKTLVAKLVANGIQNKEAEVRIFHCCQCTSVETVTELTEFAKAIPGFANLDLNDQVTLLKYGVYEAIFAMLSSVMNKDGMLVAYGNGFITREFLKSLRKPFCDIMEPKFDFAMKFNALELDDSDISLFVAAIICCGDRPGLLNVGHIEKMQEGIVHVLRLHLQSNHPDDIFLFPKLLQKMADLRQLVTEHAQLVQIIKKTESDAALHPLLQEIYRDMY
How it was run: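 Chemiluminescence from complemented enzyme reported PPARalpha activation in cells after 6 hr of compound treatment at 37 C. The detection reagent was incubated for 60 min at room temperature, and compounds were scored as agonists.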

[19] = qHTS assay for small molecule agonists of the antioxidant response element (ARE) signaling pathway measured by Nrf2-dependant transcriptional activity - cell viability counter screen (AID 720653; active = well fitted curve in the direction sought with a large enough effect in the repeat runs; an effect the other way counts as inactive or inconclusive; note: % is set by controls: 0 for no effect and ±100 for the full control effect); conditions: ARE-bla HepG2 viability, CellTiter-Glo ATP luminescence, 16 h; hits give low values
How it was run: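 Cytotoxicity counter screen: intracellular ATP quantified by CellTiter-Glo luminescence in the same ARE-bla HepG2 plates, after 16 h compound exposure and a 2 h beta-lactamase substrate step.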

[20] = qHTS assay for cell viability of the p53RE-bla HCT-116 cell line (AID 743292); conditions: p53RE-bla HCT-116 viability, ATP luminescence, 16 h; series mostly up to 95 µM; note: % is set by controls: 0 for no effect and ±100 for the full control effect; nearly all actives have a fitted effect of over 55% in size
How it was run: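 ATP-based luminescent viability (CellTiter-Glo, 30 min RT) after 16 h compound treatment at 37 C of p53RE-bla HCT-116 cells, seeded at 4,000 cells/well and rested 5 h before dosing.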

c1ccc(N=NNc2ccccc2)cc1
inactive: Potency [1] > 92 µM | Potency [2] > 92 µM | Potency [3] > 92 µM | Potency [4] > 92 µM | Potency [5] | outcome [6] | outcome [7] | outcome [8] | Potency [9] | caspase-3 activation [10] -0.924% | outcome [11] | outcome [12] | Potency [13] | outcome [14] | outcome [15] | Potency [16] | Potency [17] | max response [18] -1.28% and 2.45% | max response [19] -24.2% and -20.9% | Potency [20]

CCBr
inactive: Potency [1] > 92 µM | Potency [2] > 92 µM | Potency [3] > 92 µM | Potency [4] > 92 µM | Potency [5] | outcome [6] | outcome [7] | outcome [8] | Potency [9] | caspase-3 activation [10] 2.63% | outcome [11] | outcome [12] | Potency [13] | outcome [14] | outcome [15] | Potency [16] | Potency [17] | max response [18] -2.39% | max response [19] -4.15% | Potency [20]

CC(C)CON=O
inactive: Potency [1] > 92 µM | Potency [2] > 92 µM | Potency [3] > 92 µM | Potency [4] > 92 µM | Potency [5] | outcome [6] | outcome [7] | outcome [8] | Potency [9] | caspase-3 activation [10] 0.719% | outcome [11] | outcome [12] | Potency [13] | outcome [14] | outcome [15] | Potency [16] | Potency [17] | max response [18] -1.42% | max response [19] 3.18% | Potency [20]

CCCCC(=O)Cl
inactive: Potency [1] > 92 µM | Potency [2] > 92 µM | Potency [3] > 92 µM | Potency [4] > 92 µM | Potency [5] | outcome [6] | outcome [7] | outcome [8] | Potency [9] | caspase-3 activation [10] -0.249% | outcome [11] | outcome [12] | Potency [13] | outcome [14] | outcome [15] | Potency [16] | Potency [17] | max response [18] -8.92% | max response [19] 2.67% | Potency [20]

O=C(O)CCl
inactive: Potency [1] > 92 µM | Potency [2] > 92 µM | Potency [3] > 92 µM | Potency [4] > 92 µM | Potency [5] | outcome [6] | outcome [7] | outcome [8] | Potency [9] | caspase-3 activation [10] -1.43% | outcome [11] | outcome [12] | Potency [13] | outcome [14] | outcome [15] | Potency [16] | Potency [17] | max response [18] -6.37% | max response [19] 1.47% | Potency [20]

Reference: PubChem BioAssay (NCATS)
